Measurements taken from PubChem BioAssay (NCI).
Compounds without any hit were thinned out: in the full panel of roughly 83,000, 20% have a hit.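 Note: values are percent growth. 100 is the growth of untreated cells, values between 100 and 0 indicate rising inhibition; between -100 and 0 indicates cell death.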 A number with no mark means an inactive call. The source made the active and inactive calls. How the source made its calls: active means growth percent below 10; inactive means the rest.

Test system: UACC-257 melanoma
Assay: NCI-60 one-dose screen, 48 h (100 = growth as untreated, 0 = no growth, -100 = all killed)
Details: 10 µM

Q: With `O=C(/C=C/c1ccco1)c1nc2ccccc2n1Cc1ccc(Br)cc1` as the molecule, how does the growth read?
A: 36.9%

Q: `O=C(/C=C/c1ccco1)c1nc2ccccc2n1Cc1ccc(F)cc1` was tested. Which growth did it give?
A: 62.7%

Q: Which growth does the source give for `COc1cc2cc(C(=O)N3C[C@@H](CCl)c4c3cc(OC(=O)N3CCN(C)[C@@H]5CSSC[C@@H]53)c3ccccc43)[nH]c2c(OC)c1OC` here?
A: -15.4% (active)

Q: With `C#CC[Se]C(=O)c1ccc2n[se]nc2c1` as the molecule, how does the growth read?
A: 59.3%

Q: How did the growth turn out when `O=C(/C=C/c1ccc(Cl)cc1Cl)c1nc2ccccc2n1Cc1ccc(F)cc1` was run?
A: 66.3%

Q: Which growth does the source give for `O=C(/C=C/c1ccc(Cl)cc1)c1nc2ccccc2n1Cc1ccc(Br)cc1` here?
A: 71%

Q: Which growth does the source give for `CCOP(=O)(OCC)C(NC(C)=O)C(=O)SCCN` (centres undefined) here?
A: 96.2%

Q: How did the growth turn out when `COc1cc2cc(C(=O)N3C[C@@H](CCl)c4c3cc(OC(=O)N3CCN(C)[C@@H]5CSSC[C@H]53)c3ccccc43)[nH]c2c(OC)c1OC` was run?
A: -46.3% (active)

Q: `COc1ccc2cc([C@H](C)C(=O)[Se]CCC#N)ccc2c1` was tested. Which growth did it give?
A: -76.9% (active)

Q: Which growth does the source give for `CC12OOC(C)(OO1)C2CCC(=O)OCCNc1ccnc2cc(Cl)ccc12` (centres undefined) here?
A: 82.1%

Q: For `CC(C)N=C([Se])NC(=O)c1cccs1`, which growth is on record?
A: 39.3%

Q: Which growth does the source give for `Cc1ccc2[nH]c(=S)n(-c3ccc(F)cc3)c(=O)c2c1` here?
A: 104%

Q: How did the growth turn out when `CCOC(=O)C1=C(Nc2ccccc2)C(=O)OC12C(=O)Nc1ccccc12` (centres undefined) was run?
A: 101%

Q: `CC12CCC3(CCC(=O)NCCCNc4ccnc5cc(Cl)ccc45)[C@@](C)(OO[C@]3(C)O1)O2` was tested. Which growth did it give?
A: 51.1%

Q: Which growth does the source give for `CC[C@]12C=CCN3CC[C@@]4(c5ccc(OC)cc5N(C)[C@H]4[C@@](O)(C(=O)OC)[C@@H]1OC(=O)CCCC[P+](C1CCCCC1)(C1CCCCC1)C1CCCCC1)[C@@H]32` here?
A: -82.1% (active)

Q: `CC(=O)Oc1ccccc1C(=O)[Se]C(=NC(C)C)NC(C)C` was tested. Which growth did it give?
A: -95.1% (active)

Q: How did the growth turn out when `COCCOCCOCCOc1ccc(-n2cc(CCCN(CCNc3ccnc4cc(Cl)ccc34)C(=O)CCC(=O)O[C@@H]3O[C@@H]4OC5(C)CC[C@H]6[C@H](C)CC[C@@H]([C@H]3C)[C@@]46OO5)nn2)cc1` was run?
A: 13.1%

Q: Which growth does the source give for `C[C@H]1[C@@H](CC(=O)N[C@@H](Cc2coc3ccccc23)B(O)O)O[C@@H]2OC3(C)CC[C@H]4[C@H](C)CC[C@@H]1[C@@]24OO3` here?
A: -41% (active)

Q: Which growth does the source give for `COP(=O)(CC(F)(F)C(F)(F)F)OC` here?
A: -36.5% (active)

Q: `CC12OOC(C)(OO1)C2CCC(=O)NCCNc1ccnc2cc(Cl)ccc12` (centres undefined) was tested. Which growth did it give?
A: 112%

Q: Which growth does the source give for `CC[C@]12C=CCN3CC[C@@]4(c5ccc(OC)cc5N(C)[C@H]4[C@@](O)(C(=O)OC)[C@@H]1OC(=O)CCC[P+](c1ccc(C)cc1)(c1ccc(C)cc1)c1ccc(C)cc1)[C@@H]32` here?
A: -92.7% (active)

Q: `CC(C)N=C([Se])NC(=O)c1ccccc1` was tested. Which growth did it give?
A: -36.2% (active)

Q: With `CC[C@]12C=CCN3CC[C@@]4(c5ccc(OC)cc5N(C)[C@H]4[C@@](O)(C(=O)OC)[C@@H]1OC(=O)CCC[P+](C1CCCCC1)(C1CCCCC1)C1CCCCC1)[C@@H]32` as the molecule, how does the growth read?
A: -80.9% (active)

Q: Which growth does the source give for `CC1=C(COCCOC(=O)c2ccc(S(=O)(=O)F)cc2)C2=C(C)C3(CC3)[C@@](C)(O)C(=O)C2=C1` here?
A: -31.6% (active)

Q: Which growth does the source give for `CC[C@]12C=CCN3CC[C@@]4(c5ccc(OC)cc5N(C)[C@H]4[C@@](O)(C(=O)OC)[C@@H]1OC(=O)CCCC[P+](c1ccc(OC)cc1)(c1ccc(OC)cc1)c1ccc(OC)cc1)[C@@H]32` here?
A: -93.4% (active)

Q: `CC1=C(CCC=NNC(N)=O)C2=C(C)C3(CC3)[C@@](C)(O)C(=O)C2=C1` was tested. Which growth did it give?
A: -76.1% (active)

Q: With `CC[C@@]12CC(C(=O)OC)=C3Nc4cc5c(cc4[C@@]34CCN(C[C@H]3O[C@H]31)[C@@H]24)[C@@H]1[C@H](O5)[C@@H](O)[C@@]2(CC)CC(C(=O)OC)=C3Nc4cc(OC)ccc4[C@@]34CCN1[C@@H]24` as the molecule, how does the growth read?
A: 54.3%

Q: Which growth does the source give for `CCOP(=O)(CC(F)(F)C(F)(F)F)OCC` here?
A: -31.4% (active)

Q: Which growth does the source give for `CC1=C2C(=C[C@@](C)(COP(=O)(Oc3ccccc3)Oc3ccccc3)[C@@H]2O)C(=O)[C@@](C)(O)C12CC2` here?
A: -41.2% (active)

Q: With `CC(=O)Oc1ccccc1C(=O)NC([Se])=NC1CCCCC1` as the molecule, how does the growth read?
A: -1.74% (active)

Q: With `C[C@H]1[C@H](OC(=O)CCC(=O)N(CCCc2cn(-c3ccc(CN4CCOCC4)cc3)nn2)CCNc2ccnc3cc(Cl)ccc23)O[C@@H]2OC3(C)CC[C@H]4[C@H](C)CC[C@@H]1[C@@]24OO3` as the molecule, how does the growth read?
A: -69.8% (active)

Q: `O=C(/C=C/c1ccc(Cl)cc1)c1nc2ccccc2n1Cc1ccc(F)cc1` was tested. Which growth did it give?
A: 51.4%

Q: Which growth does the source give for `CC1=C(CCC=O)C2=C(C)C3(CC3)[C@@](C)(O)C(=O)C2=C1` here?
A: -92.1% (active)

Q: `O=C(NC([Se])=NC1CCCCC1)c1ccc2c(c1)OCO2` was tested. Which growth did it give?
A: 50.5%

Q: How did the growth turn out when `C[C@H]1[C@H](OC(=O)CCC(=O)N(CCCc2cn(-c3ccc(C#N)cc3)nn2)CCNc2ccnc3cc(Cl)ccc23)O[C@@H]2OC3(C)CC[C@H]4[C@H](C)CC[C@@H]1[C@@]24OO3` was run?
A: 58.3%

Q: For `C[C@H]1[C@@H](Oc2ccc(-c3cn(-c4ccnc5cc(Cl)ccc45)nn3)cc2)O[C@@H]2OC3(C)CC[C@H]4[C@H](C)CC[C@@H]1[C@@]24OO3`, which growth is on record?
A: 41.1%

Q: `COc1ccc(/C=C/C(=O)c2nc3ccccc3n2Cc2ccc(Br)cc2)cc1` was tested. Which growth did it give?
A: 72.3%

Q: For `COC(=O)CCn1c(-c2ccc(-n3cc(-c4ccc(O[C@H]5O[C@@H]6OC7(C)CC[C@H]8[C@H](C)CC[C@@H]([C@H]5C)[C@@]68OO7)cc4)nn3)cc2)nc2ccccc21`, which growth is on record?
A: 27.9%

Q: For `C[C@H]1[C@H](OC(=O)CCC(=O)N(CCCc2cn(-c3ccc([N+](=O)[O-])cc3)nn2)CCNc2ccnc3cc(Cl)ccc23)O[C@@H]2OC3(C)CC[C@H]4[C@H](C)CC[C@@H]1[C@@]24OO3`, which growth is on record?
A: 63.3%
